Where a name gives a salt, the structure may show the parent alone. In all, about 2,000 compounds were measured (“fractional viability relative to vehicle”: median about 0.91, lowest 2% from about 0.045 on). Many of the other results were omitted from the sample, so the lowest values are more common in it than they were.
Tested on: TYKNU
Assay: fractional viability relative to vehicle; TYKNU is a high-grade serous ovarian cancer line; higher = less growth inhibition
Settings: 72 h
Summary of the method: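 TYKNU control cells or lentiCRISPRv2 knockout derivatives were seeded at 500 cells per well into drug-stamped 384-well plates holding a ~2100-compound library at 2 or 10 μM, in duplicate. Cells were grown at 37 °C in 5% CO2 in RPMI 1640 with 10% FBS, and drug treatment lasted 72 h. Viability was read by Cell Titer Glo luminescence. Duplicate treatment wells were averaged and normalised to duplicate control wells from the same plate position.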

[1] = 2uM, genotype: DNM1L knockout (sgDNM1L #1)
[2] = 2uM, genotype: sgCTRLA1 (non-targeting control)
[3] = 10uM, genotype: DNM1L knockout (sgDNM1L #1)
[4] = 10uM, genotype: sgCTRLA1 (non-targeting control)

Compound	fractional viability [1]	fractional viability [2]	fractional viability [3]	fractional viability [4]
CN(C)c1ccc(C(=C2C=CC(=[N+](C)C)C=C2)c2ccc(N(C)C)cc2)cc1 [Crystal Violet]	0.133	0.121	0.0375	0.0133
O=c1[nH]c(=O)n(C2CC(O)C(CO)O2)cc1Br (stereo not given) [Bromodeoxyuridine (BrdU)]	0.823	0.962	0.859	0.64
O=C(Nc1ccccc1-c1cn2c(CN3CCNCC3)csc2n1)c1cnc2ccccc2n1	0.608	0.845	0.0197	0.00961
Cc1nc(-c2cccnc2)sc1C(=O)Nc1ccccc1-c1cn2c(CN3CCOCC3)csc2n1	0.821	0.932	0.858	0.78
Cn1c2ccccc2c2c3c(c4c5ccccc5n(CCC#N)c4c21)CNC3=O	0.64	1.01	0.671	0.79
Cn1cncc1[C@@](N)(c1ccc(Cl)cc1)c1ccc2c(c1)c(-c1cccc(Cl)c1)cc(=O)n2C [Tipifarnib]	0.472	0.64	0.272	0.366
Cc1nnc(C(C)C)n1C1C[C@H]2CC[C@@H](C1)N2CC[C@H](NC(=O)C1CCC(F)(F)CC1)c1ccccc1 (stereo in doubt) [Maraviroc]	0.973	1.15	0.873	1.03
Cc1cc(-c2ncc(CC(=O)Nc3ccc(-c4cnccn4)cn3)cc2C)ccn1	0.863	1.1	0.665	0.746
CC(C)c1onc(-c2c(Cl)cccc2Cl)c1COc1ccc(/C=C/c2cccc(C(=O)O)c2)c(Cl)c1	0.953	1.1	0.781	1.09
c1ccc(Cn2c(-c3ccc(OC[C@H](C4CCNCC4)n4c(-c5ccccc5)nc5ccccc54)cc3)nc3ccccc32)cc1 [Deltarasin]	0.887	0.966	0.0145	0.0132
c1cc(-c2cnn3cc(-c4ccc(OCCN5CCCCC5)cc4)cnc23)ccn1 [Dorsomorphin (Compound C)]	0.845	0.916	0.552	0.503
C/C(=N\NC(=S)N1CCC1)c1ccccn1	0.171	0.137	0.225	0.167
Fc1ccc2[nH]ccc2c1-c1nc(N2CCOCC2)c2sc(CN3CCN(CC4CC4)CC3)cc2n1	0.883	0.947	0.634	0.711
O=C(NC1CCN(CCCCC2(C(=O)NCC(F)(F)F)c3ccccc3-c3ccccc32)CC1)c1ccccc1-c1ccc(C(F)(F)F)cc1 [Lomitapide Mesylate]	0.573	0.79	0.0435	0.0328
CC(=O)c1cc2c(o1)C(=O)c1ccccc1C2=O [Napabucasin]	0.0305	0.0196	0.018	0.0135
O=C(O)c1cc(=O)c2ccccc2o1 [Chromocarb]	0.948	1.07	0.923	1.05
O=C1c2ccccc2C(=O)c2c1ccc(O)c2O [Alizarin]	0.834	1.1	0.8	1.06
Cc1ccc(NC(=O)c2cccc(C(C)(C)C#N)c2)cc1Nc1ccc2ncn(C)c(=O)c2c1	0.244	0.283	0.27	0.31
CCNC(=O)C#Cc1ccc2c(C(=Nc3ccc(CN(C)C)cc3)c3ccccc3)c(O)[nH]c2c1	0.122	0.0962	0.0494	0.0319
CN(C)Cc1cccc(N=C(c2ccccc2)c2c(O)[nH]c3cc(C(=O)N(C)C)ccc23)c1	1.01	0.843	0.588	0.574
O=C([C@@H](Cc1cccc(C(F)(F)F)c1)NS(=O)(=O)c1cc(F)c2c(c1)CCNC2)N1CCCC1	0.927	1.04	0.863	0.888
CC(C)CCNC(=O)[C@H](CC(C)C)NC(=O)[C@H]1O[C@@H]1C(=O)O [Loxistatin Acid (E-64C)]	0.865	0.938	0.959	0.802
CCCCC(=O)N(Cc1ccc(-c2ccccc2-c2nnn[nH]2)cc1)[C@H](C(=O)O)C(C)C.CCOC(=O)[C@H](C)C[C@@H](Cc1ccc(-c2ccccc2)cc1)NC(=O)CCC(=O)O	0.864	0.941	0.769	0.732
CN1CCN(S(=O)(=O)c2ccc(-c3cnc(N)c(C(=O)Nc4cccnc4)n3)cc2)CC1	0.731	1.08	0.346	0.474
O=C(O)C(Cc1ccccc1[N+](=O)[O-])=NNc1nc(-c2ccc(Cl)c(Cl)c2)cs1 (mixture of isomers)	0.727	0.775	0.717	0.573

Reference: the supplement of paper PMC5919970
